Compounds with a hit are over-represented: about 0.99% of the library has one in this group of screens.
LANA-H2A inh – blockers of LANA interaction with H2A/H2B – biochemical, FP readout, HTS, primary screen | Protein LANA1 (Human herpesvirus 8 type P (isolate GK18)), Q9QR71 | cell-free LANA-H2A/H2B peptide, fluorescence polarization | inhibition, % (concentration not given with the values) | 320,000 compounds, 0.6% hits | AID 2629, 2010; in the data active = inhibition mostly above about 10%, no sharp cut-off; inactive = mostly below about 6.7%
Target sequence (Q9QR71 whole entry, looked up): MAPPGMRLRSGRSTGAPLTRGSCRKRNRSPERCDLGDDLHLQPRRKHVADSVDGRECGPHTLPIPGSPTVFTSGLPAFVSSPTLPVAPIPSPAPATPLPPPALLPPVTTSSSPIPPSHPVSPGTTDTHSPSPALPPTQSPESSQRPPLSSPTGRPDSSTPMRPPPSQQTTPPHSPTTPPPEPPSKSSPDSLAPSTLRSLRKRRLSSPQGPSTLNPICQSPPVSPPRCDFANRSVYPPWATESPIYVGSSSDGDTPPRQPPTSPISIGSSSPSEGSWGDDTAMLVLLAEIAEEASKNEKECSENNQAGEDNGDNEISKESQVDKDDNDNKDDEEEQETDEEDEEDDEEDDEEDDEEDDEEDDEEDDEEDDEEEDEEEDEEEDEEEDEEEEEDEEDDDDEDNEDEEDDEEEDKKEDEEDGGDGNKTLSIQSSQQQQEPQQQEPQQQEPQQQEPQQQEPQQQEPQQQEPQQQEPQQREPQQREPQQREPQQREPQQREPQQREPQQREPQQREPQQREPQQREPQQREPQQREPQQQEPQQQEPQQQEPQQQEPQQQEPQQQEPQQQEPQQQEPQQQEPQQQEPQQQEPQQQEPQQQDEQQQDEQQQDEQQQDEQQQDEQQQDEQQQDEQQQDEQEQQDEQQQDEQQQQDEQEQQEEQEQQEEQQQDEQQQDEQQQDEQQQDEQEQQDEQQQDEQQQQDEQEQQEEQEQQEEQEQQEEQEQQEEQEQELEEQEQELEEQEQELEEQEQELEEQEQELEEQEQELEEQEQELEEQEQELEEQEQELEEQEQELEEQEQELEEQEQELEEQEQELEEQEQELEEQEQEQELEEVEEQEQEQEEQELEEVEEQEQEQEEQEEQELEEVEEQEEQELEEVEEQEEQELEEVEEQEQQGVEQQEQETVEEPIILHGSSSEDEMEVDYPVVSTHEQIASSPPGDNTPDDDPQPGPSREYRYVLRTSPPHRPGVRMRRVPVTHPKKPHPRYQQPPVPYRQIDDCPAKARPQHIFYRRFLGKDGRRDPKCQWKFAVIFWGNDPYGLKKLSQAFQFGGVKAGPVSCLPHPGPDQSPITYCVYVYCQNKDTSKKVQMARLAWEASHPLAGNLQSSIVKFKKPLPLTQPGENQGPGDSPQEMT
cardiac RTF act – cardiac RTF calcium sensitivity activators, primary screen, biochemical, IANBD-TnC fluorescence, EC20 calcium; IANBD-labeled TnC RTF fluorescence at EC20 calcium; 0% EC20 calcium, 100% full calcium; activation, % at 7.2 µM; AID 493008, 2010; 340,000 compounds, 0.24% hits; Troponin I, cardiac muscle (Homo sapiens) + Troponin T, cardiac muscle (Homo sapiens) + …;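 active = activation above the mean over all tested compounds plus 3 SD, cut at about 30% in these data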;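 also: rise in fluorescence read as greater calcium sensitivity of cardiac thin filaments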
RTF Ca sens inh – cardiac RTF calcium sensitivity inhibitors, primary screen, biochemical, IANBD-TnC fluorescence, EC70 calcium | Troponin I, cardiac muscle (Homo sapiens) + Troponin T, cardiac muscle (Homo sapiens) + … | IANBD-labeled cardiac RTF, Ca2+ fluorescence | inhibition, % at 7.15 µM | 340,000 compounds, 0.12% hits | AID 493244, 2011;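 active = inhibition above the mean inhibition of all tested compounds plus 3 SD, cut at about 17% in these data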;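 also: assay run at fixed EC70 calcium of 1.6 mM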
LANA DNA inh – inhibitors of KSHV C-LANA binding to DNA, primary screen, biochemical, fluorescence polarization, FAM-LBS DNA, MBP-C-LANA, single point; Kaposi's sarcoma herpesvirus LANA C-terminal domain (residues 932-1162) DNA binding; inhibition, % at 9 µM; 340,000 compounds, 0.078% hits; AID 504423, 2011;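 active = highest replicate inhibition at or above 60% at 9 µM, even if other replicates fall short; inactive = all replicates below 60% inhibition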;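 also: 0% = neutral control wells and 100% = 4 µM acridine orange control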
Keap1-Nrf2 PPI – Keap1-Nrf2 protein-protein interaction inhibitors, primary screen, biochemical, fluorescence polarization, single point. AID 504523, 2011. Kelch-like ECH-associated protein 1 (Homo sapiens), Q14145. Keap1 Kelch-Nrf2 peptide fluorescence polarization, 1536-well. 340,000 compounds, 0.15% hits. inhibition, % at 9.4 µM; in the data active = inhibition above about 12%;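 also: human Keap1 Kelch domain with fluorescein labeled Nrf2 9mer peptide probe; 0% = neutral control wells and 100% = peptide positive control; higher means more block of Keap1 binding to Nrf2 peptide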
RTF inh confirm – cardiac RTF calcium sensitivity inhibitors, confirmation, biochemical, fluorescence readout; shares compounds with RTF Ca sens inh; reconstituted cardiac thin filaments; inhibition, % at 7.15 µM; 360 compounds, 8% hits; in the data active = inhibition above about 18%
Numbers without * were called inactive; / = not tested or not shown.

SMILES | LANA-H2A inh | cardiac RTF act | RTF Ca sens inh | LANA DNA inh | Keap1-Nrf2 PPI | RTF inh confirm
CCOc1ccc(CN(C)C(=O)c2cccnc2OCC)cc1OC | 5.2 | -3.1 | 17.9* | -0.9 | 2.4 | -0.2
COCCN(C(=O)COC(=O)c1cc2c(s1)CCC2)c1c(N)n(Cc2ccccc2)c(=O)[nH]c1=O | 2.3 | -26.9 | 19.9* | 25.5 | 6.2 | 16.0
O=C1NC(=S)S/C1=C\C=C\c1ccc([N+](=O)[O-])o1 | / | -11.4 | 31.3* | 48.1 | 8.7 | 20.4*
CC1(C)Cc2cccc(OCC(O)CNCc3ccccn3)c2O1 (stereo unspecified) | -11.2 | -3.2 | 17.6* | -0.2 | -4.3 | 1.6
Cc1ccc(NC(=O)CCc2c(C)nn(-c3ccc(N4CCCCC4)nn3)c2C)cc1F | -1.2 | -7.4 | 3.7 | -0.1 | 3.1 | /
O=C(O)c1ccc(CNC(=O)c2ccccc2NC(=O)c2cccc([N+](=O)[O-])c2)cc1 | -1.7 | 2.3 | 18.0* | 0.2 | 2.6 | -4.3
CCN(CC)S(=O)(=O)c1cc(NS(=O)(=O)c2cccc(Cl)c2Cl)ccc1C | -1.3 | 4.8 | 47.4* | -2.9 | 1.8 | -1.0
C/C(=N/NC(=O)CCC(=O)Nc1cccc(Cl)c1)c1ccc(C)cc1 | -6.7 | 2.3 | -13.2 | -0.3 | 1.6 | /
CCOC(=O)NC1(C(F)(F)F)C(=O)NC(C)=C1C(=O)OC (stereo unspecified) | -1.5 | 16.9 | 1.7 | -0.4 | -5.4 | /
Cc1cccc(NC(=O)CCN2CCCC(C)C2)c1 (stereo unspecified) | 0.9 | 7.1 | 59.0* | 0.7 | 2.2 | -4.6
COc1ccc(CN(C)C(=O)COC(=O)c2c(-c3ccccc3Cl)noc2C)cc1 | -2.2 | -2.0 | 17.6* | 1.2 | -4.1 | -8.3
CN(C)Cc1c(O)ccc2c1O/C(=C\C=C\c1ccccc1)C2=O | -7.2 | 25.7 | -55.1 | 4.8 | -25.5 | /
CN1CCN(NC(=O)Nc2cccc(Cl)c2Cl)CC1 | 1.6 | / | / | -1.1 | -2.0 | /
COc1cc(CC(=O)O)ccc1O | -5.2 | -1.1 | 17.6* | 0.1 | 2.1 | -3.5
CCCCC(CC)CN=C(N)NC(N)=NCCCCCCN=C(N)NC(N)=NCC(CC)CCCC (stereo unspecified) | -7.9 | -0.5 | 22.6* | -8.3 | 0.7 | 3.3
C=CCc1cccc(/C=N/c2ncccc2O)c1O | 2.7 | -12.0 | -3.1 | 4.7 | 3.4 | /
O=C(Nc1ccc(F)cc1)Nc1nnc(-c2ccccc2)o1 | 7.9 | -3.8 | -1.7 | -0.2 | 2.5 | /
O=C1CC(=O)N2N=C(c3ccc([N+](=O)[O-])cc3)SC2=N1 | -0.8 | -0.7 | 19.3* | 2.1 | -4.9 | -2.5
CC[C@@H]1C/C=C\Cc2ccccc2[C@H](C(=O)C[C@H](O)CC(C)=O)OC1=O | 0.3 | 0.1 | -5.7 | -0.7 | -5.4 | /
CCCN(CC(=O)Nc1ccccc1OC)C(=O)Cc1ccccc1F | -2.5 | 0.2 | -20.5 | 1.6 | -0.3 | /
CCCCn1c(=O)[nH]c2nc3cc(NC(C)=O)ccc3nc2c1=O | 0.3 | 5.8 | -8.6 | 3.5 | -4.9 | /
O=C(NCc1ccco1)c1ccccc1Nc1ccc(F)cc1 | -0.4 | 1.0 | 0.9 | -0.2 | -3.3 | /
C=CCNc1nnnc2c1sc1nc(N3CCOCC3)c3c(c12)CCCC3 | -2.7 | 0.5 | 0.4 | 2.4 | 0.4 | /
CCc1ccccc1NC(=O)C1(S(=O)(=O)c2ccc(C)cc2)CC1 | 4.6 | -6.6 | 17.2* | -0.1 | -1.2 | -1.3
COc1ccc(/C=C/C(=O)NC(=S)Nc2ccc(C(=O)O)cc2)cc1 | / | 32.6* | 57.6* | 0.4 | -4.0 | -4.0
Cc1cc2nc(-c3ccccc3)cc(=O)n2[nH]1 | 1.9 | -3.3 | -3.4 | -2.7 | -3.7 | /
